Molecules are shown by their SMILES. Inconclusive results are not listed. Calls of active or inactive are those of the source. Calls come from the whole dose curve; as a rule, active = well fitted curve in the direction sought with a large enough effect; inconclusive = small, poorly fitted or top-dose-only effect, or another doubt; inactive = no such curve, though single readings can be large; an effect the other way counts as inactive or inconclusive.

Experiment [1] can be described thus: Quantitative High-Throughput drug screen in 47 multiple myeloma cell lines against the NCATS MIPE library collection: AMO1_DSMZ cell viability assay (AID 1918927; note: nearly all actives have a fitted effect of over 30% in size; note: potency is the fitted concentration of half-maximal effect). In a few lines: (§1)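 Inhibition of cell viability is measured here. Each line was plated at 500 cells per well, treated with MIPE 4.0 drugs, kept 48 hours at 37C, then assayed for ATP content by CellTiter-Glo luminescence.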

Experiment [2] in a line: Quantitative High-Throughput drug screen in 47 multiple myeloma cell lines against the NCATS MIPE library collection: ARP1_JJKsccF8 cell viability assay (AID 1918928; note: nearly all actives have a fitted effect of over 40% in size; note: potency is the fitted concentration of half-maximal effect). The method in brief:
(§2)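 ATP readout (CellTiter-Glo), 48 h drug incubation, 37 °C/5% CO2, 500 cells per well; normalisation to DMSO (100%) and media-only (0%) controls.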

Experiment [3] in a line: Quantitative High-Throughput drug screen in 47 multiple myeloma cell lines against the NCATS MIPE library collection: Karpas620_DSMZ cell viability assay (AID 1918959). Note: nearly all actives have a fitted effect of over 30% in size. Note: potency is the fitted concentration of half-maximal effect. In a few lines:
(§3)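 Luminescent ATP measurement with CellTiter-Glo gives viability, scaled between DMSO-only wells (100%) and media-only wells (0%). Cells, 500 per well, faced library compounds for 48 hours at 37C.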

A short description of experiment [4]: Quantitative High-Throughput drug screen in 47 multiple myeloma cell lines against the NCATS MIPE library collection: KHM11_PLB cell viability assay (AID 1918962). Note: nearly all actives have a fitted effect of over 35% in size. Note: potency is the fitted concentration of half-maximal effect. In a few lines:
as §3

A short description of experiment [5]: Quantitative High-Throughput drug screen in 47 multiple myeloma cell lines against the NCATS MIPE library collection: JIM3_ECACC cell viability assay (AID 1918963; note: nearly all actives have a fitted effect of over 35% in size; note: potency is the fitted concentration of half-maximal effect). The method in brief: as §3
A short description of experiment [6]: Quantitative High-Throughput drug screen in 47 multiple myeloma cell lines against the NCATS MIPE library collection: INA6_PLB cell viability assay (AID 1918965; note: nearly all actives have a fitted effect of over 55% in size; note: potency is the fitted concentration of half-maximal effect). In a few lines: (§4)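 Steps: seed 500 cells per well; pin-transfer MIPE 4.0 library; incubate 48 h at 37C, 5% CO2, humidified; add CellTiter-Glo, 5 min room temperature; read luminescence.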
A short description of experiment [7]: Quantitative High-Throughput drug screen in 47 multiple myeloma cell lines against the NCATS MIPE library collection: Karpas25_ECACC cell viability assay (AID 1918968; note: nearly all actives have a fitted effect of over 35% in size; note: potency is the fitted concentration of half-maximal effect). In a few lines: as §1
Experiment [8] can be described thus: Quantitative High-Throughput drug screen in 47 multiple myeloma cell lines against the NCATS MIPE library collection: KMS27_JCRB cell viability assay (AID 1918970). Note: nearly all actives have a fitted effect of over 30% in size. Note: potency is the fitted concentration of half-maximal effect. As to conditions: KMS27 myeloma cells, CellTiter-Glo ATP viability, 48 h; viability (% of DMSO): at 45.8 µM (top of the series). In a few lines: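 Myeloma cells (500 per well) were exposed to MIPE 4.0 compounds for 48 h at 37 °C, 5% CO2; viability was read as ATP luminescence with CellTiter-Glo, normalized to DMSO-only (100%) and media-only (0%) wells.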

Experiment [9] can be described thus: Quantitative High-Throughput drug screen in 47 multiple myeloma cell lines against the NCATS MIPE library collection: KMS12BM_JCRB cell viability assay (AID 1918971). Note: nearly all actives have a fitted effect of over 35% in size. Note: potency is the fitted concentration of half-maximal effect. In a few lines: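 qHTS of the MIPE 4.0 collection: 500 myeloma cells/well, 48 h drug exposure at 37C in 5% CO2, then CellTiter-Glo for 5 min at room temperature before luminescence reading.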
Experiment [10] in a line: Quantitative High-Throughput drug screen in 47 multiple myeloma cell lines against the NCATS MIPE library collection: EJM_DSMZ cell viability assay (AID 1918926; note: nearly all actives have a fitted effect of over 30% in size; note: potency is the fitted concentration of half-maximal effect). In a few lines: as §1
The nature of experiment [11]: Quantitative High-Throughput drug screen in 47 multiple myeloma cell lines against the NCATS MIPE library collection: Karpas417_ECACC cell viability assay (AID 1918961). Note: potency is the fitted concentration of half-maximal effect. As to conditions: Karpas417 myeloma viability, CellTiter-Glo ATP luminescence, 48 h; viability (% of DMSO): at 45.8 µM (top of the series). In a few lines: as §4
Experiment [12] in a line: Quantitative High-Throughput drug screen in 47 multiple myeloma cell lines against the NCATS MIPE library collection: JJN3_DSMZ cell viability assay (AID 1918966; note: nearly all actives have a fitted effect of over 50% in size; note: potency is the fitted concentration of half-maximal effect). In a few lines:
as §1

A short description of experiment [13]: Quantitative High-Throughput drug screen in 47 multiple myeloma cell lines against the NCATS MIPE library collection: ARD_JJKsccE7 cell viability assay (AID 1918929; note: potency is the fitted concentration of half-maximal effect). In a few lines: as §1
Experiment [14] in a line: Quantitative High-Throughput drug screen in 47 multiple myeloma cell lines against the NCATS MIPE library collection: H1112_PLB cell viability assay (AID 1918967; note: nearly all actives have a fitted effect of over 30% in size; note: potency is the fitted concentration of half-maximal effect). The method in brief: as §1
Experiment [15] is described as follows: Quantitative High-Throughput drug screen in 47 multiple myeloma cell lines against the NCATS MIPE library collection: KMM1_JCRB cell viability assay (AID 1918960). Note: nearly all actives have a fitted effect of over 30% in size. In a few lines: as §2
Experiment [16] can be described thus: Quantitative High-Throughput drug screen in 47 multiple myeloma cell lines against the NCATS MIPE library collection: JIM1_ECACC cell viability assay (AID 1918964). The method in brief:
as §1

Regarding `CC(C)c1c(C(=O)Nc2ccccc2)c(-c2ccccc2)c(-c2ccc(F)cc2)n1CC[C@H](O)C[C@@H](O)CC(=O)O`, the Potency result in experiment [1] and in [3] was “inactive” each time. In addition, the Potency is 18.7 µM (active) in experiment [2]; 18.7 µM (active) in experiment [4]; 14.8 µM (active) in experiment [5]; 8.33 µM (active) in [6]; 11.8 µM (active) in experiment [7]; 4.69 µM (active) in experiment [8]. In addition, the Potency in experiment [9] is 13.2 µM (active).
In the case of `C[C@H](CCC(=O)O)[C@H]1CC[C@H]2[C@H]3[C@@H](CC[C@]12C)[C@@]1(C)CC[C@@H](O)C[C@H]1C[C@@H]3O`, the Potency entry in [10], in experiment [6] and in [9] was “inactive” throughout. The Potency in experiment [2] is 1.48 µM (active); in [8] it was 20.9 µM (active).
Consider `OCCn1cc(-c2ccc3c(c2)CCC3=NO)c(-c2ccncc2)n1`, for which the Potency result in experiment [10], in experiment [2], in experiment [12] and in experiment [9] was “inactive” throughout. Further, the Potency in experiment [11] was 8.33 µM (active); in [4], 4.69 µM (active); in experiment [7] it was 23.5 µM (active).
In the case of `O=C1CCCC(=O)C1C(=O)c1ccc(C(F)(F)F)cc1[N+](=O)[O-]`, the Potency result in experiment [10], in experiment [2], in experiment [3], in [4], in [5] and in experiment [6] was “inactive” throughout. Moreover, the Potency entry in experiment [12], in [14], in experiment [7] and in experiment [8] was “inactive” each time. Also, the Potency in [13] was 6.62 µM (active); in [9] it was 0.166 µM (active).
On to `CCOC(=O)c1c(CSc2ccccc2)n(C)c2cc(Br)c(O)c(CN(C)C)c12`, for which the Potency in experiment [1] was 26.4 µM (active); in experiment [6], 16.6 µM (active); in experiment [12], 11.8 µM (active); in experiment [14], 6.62 µM (active); in experiment [8], 26.4 µM (active); in experiment [9], 18.7 µM (active). In [4], the Potency entry is “inactive”.
On to `CCCCN(CCCC)CC(O)c1cc(Cl)cc2c1-c1ccc(Cl)cc1C2=Cc1ccc(Cl)cc1` (centres undefined), for which the Potency in experiment [10] is 16.6 µM (active); in [6], 18.7 µM (active); in experiment [12], 18.7 µM (active); in [7], 23.5 µM (active). In addition, the Potency result in experiment [13] and in [3] was “inactive” each time.
For the compound `CC1CNc2c(cccc2S(=O)(=O)N[C@@H](CCCN=C(N)N)C(=O)N2CC[C@@H](C)C[C@@H]2C(=O)O)C1` (some centres undefined), the Potency result in [10], in experiment [13], in experiment [4], in experiment [5], in [6] and in experiment [12] was “inactive” in each case. Also, the Potency result in experiment [14] was “inactive”. The Potency in experiment [3] was 23.5 µM (active).
Turning to `NC(=O)c1nnn(Cc2cc(Cl)c(C(=O)c3ccc(Cl)cc3)c(Cl)c2)c1N`, the Potency entry in experiment [4] was “inactive”. Also, the Potency in [5] is 26.4 µM (active); in [6], 14.8 µM (active); in [12] it was 20.9 µM (active).
Turning to `CC(C)(C)c1[nH]cnc1C=c1[nH]c(=O)c(=Cc2ccccc2)[nH]c1=O`, the Potency result in experiment [1], in [13], in [15], in experiment [5] and in experiment [16] was “inactive” in each case. Also, the Potency in experiment [12] was 0.0481 µM (active).
With `COc1ccc2ccc(=O)oc2c1CC=C(C)C`, the Potency in experiment [10] was 1.48 µM (active); in experiment [2], 8.33 µM (active); in experiment [3], 16.6 µM (active); in [12], 11.8 µM (active); in [7], 20.9 µM (active); in [8], 18.7 µM (active). The Potency in experiment [9] is 13.2 µM (active). Moreover, the Potency result in [5] is “inactive”.
For `C[C@]12CC[C@@H]3c4ccc(O)cc4CC[C@H]3[C@H]1[C@@H](O)[C@@H](O)[C@H]2O`, the Potency result in experiment [3], in [5], in experiment [6], in experiment [14] and in experiment [8] was “inactive” throughout. Besides, the Potency in [7] is 26.4 µM (active).
For the compound `CCOC(=O)N1c2ccc(C(F)(F)F)cc2[C@@H](N(Cc2cc(C(F)(F)F)cc(C(F)(F)F)c2)C(=O)OC)C[C@H]1CC`, the Potency entry in [1], in experiment [13], in experiment [3], in experiment [15], in experiment [16] and in [14] was “inactive” each time. In addition, the Potency entry in experiment [8] is “inactive”. For the same compound, the figures for the Potency in experiment [2], in experiment [12] and in experiment [9] were 4.69 µM (active), 5.9 µM (active) and 13.2 µM (active), respectively.
Turning to `CCCCc1ccc(NS(=O)(=O)c2ccc(C)c(C(=O)N3CCN(c4cccc(C)c4C)CC3)c2)cc1`, the Potency entry in experiment [1], in experiment [3], in experiment [15] and in experiment [8] was “inactive” each time. Besides, the Potency in [2] is 20.9 µM (active); in [5], 16.6 µM (active); in experiment [12], 23.5 µM (active); in experiment [9], 20.9 µM (active).
`CNc1nc(-c2ccc3c(N)n[nH]c3c2)cc(N2C[C@@H](C(=O)NC3CCCCC3)CC[C@@H]2C)n1`: the Potency is 20.9 µM (active) in experiment [1]; 11.8 µM (active) in [2]; 8.33 µM (active) in experiment [13]; 20.9 µM (active) in [3]; 6.62 µM (active) in experiment [5]; 2.09 µM (active) in [6]. Besides, the results for the Potency in [7] and in [8] were 2.09 µM (active) and 10.5 µM (active), respectively.

The values above are taken from PubChem BioAssay (NCATS).
